Data reported in PubChem BioAssay (NCATS).
Results filed as inconclusive are left out. The source made the active and inactive calls. Unless noted, calls follow the shape of the dose curve; as a rule, active = well fitted curve in the direction sought with a large enough effect; inconclusive = small, poorly fitted or top-dose-only effect, or another doubt; inactive = no such curve, though single readings can be large; an effect the other way counts as inactive or inconclusive.

Key:
[1] = molecular target: Beta-2 adrenergic receptor (Homo sapiens) (UniProt P07550); assay: qHTS validation assay of beta-arrestin-biased ligands of beta2-adrenergic receptor (AID 485366); also: 0% is about no effect
In short: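 Arrestin-recruitment (Tango) reporter: ligand-bound beta2-AR recruits beta-arrestin, releasing tTA, which upregulates luciferase. Titrations of up to 46 microM incubated 18 hr at 37 degrees C before luminescent readout.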

[2] = molecular target: ATP-dependent 6-phosphofructokinase (Trypanosoma brucei brucei) (UniProt O15648); assay: qHTS Validation Assay to Find Inhibitors of T. brucei phosphofructokinase (AID 485368)
In short: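 Steps: substrate mix (0.5 mM F6P, 0.1 mM ATP, MgCl2, TEA pH 8.0); compound; 1.25 nM T. brucei PFK; 45 min RT; ATP depletion 10 min; ADP-to-ATP detection 10 min; luminescence read; curve fitting and classification.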

[3] = Quantitative high throughput screen for delayed death inhibitors of the malarial parasite plastid, 96 hour incubation (AID 488745); also: series mostly up to about 29 µM; % is scaled to controls: 0 for no effect and ±100 for the full control effect; nearly all actives have a fitted effect of over 70% in size
In short: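 P. falciparum carrying an integrated firefly luciferase reporter, grown in erythrocytes (2% hematocrit, 0.1% parasitemia final) in RPMI 1640/0.5% Albumax, was exposed to compound for 96 h (two generations) at 37 C, 5% CO2. Luminescence decrease indicated growth inhibition.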

[4] = Quantitative high throughput screen for delayed death inhibitors of the malarial parasite plastid, 48 hour incubation (AID 488752); also: % is scaled to controls: 0 for no effect and ±100 for the full control effect; nearly all actives have a fitted effect of over 65% in size
In short: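 Erythrocytes infected with P. falciparum carrying an integrated firefly luciferase reporter (2% hematocrit, 0.1% parasitemia final) were exposed to compounds in RPMI 1640/0.5% Albumax for 48 h at 37 C, 5% CO2. Growth inhibition was scored as reduced luminescence.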

[5] = molecular target: Thioredoxin reductase 1, cytoplasmic (Rattus norvegicus) (UniProt O89049); assay: qHTS Assay for Substrates of Mammalian Selenoprotein Thioredoxin Reductase 1 (TrxR1) (AID 488772);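 also: NADPH fluorescence in the first read after selenite addition and not the 8 min delta; series mostly up to about 57 µM; 0% is about no effect; a drop in NADPH fluorescence below the no-compound background marks a TrxR1 substrate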
In short: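 Quantitative HTS in Tris-HCl buffer at pH 7.5 with EDTA and Tween-20, using rat TrxR1, 400 uM NADPH and 400 uM selenite (final). A fall in initial NADPH fluorescence relative to background marked substrate behaviour.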

[6] = molecular target: Thioredoxin reductase 1, cytoplasmic (Rattus norvegicus) (UniProt O89049); assay: qHTS Assay for Inhibitors of Mammalian Selenoprotein Thioredoxin Reductase 1 (TrxR1) (AID 488773); conditions: Potency: inhibition;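 also: drop in NADPH fluorescence over an 8 min run after selenite addition; series mostly up to about 57 µM; % is scaled to controls: 0 for no effect and ±100 for the full control effect; nearly all actives have a fitted effect of over 40% in size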
In short: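 Steps: enzyme (90 nM) plus NADPH (400 uM final), 5 min at ~22 deg C; compound added, 15 min; selenite (400 uM final) added; fluorescence followed for 8 min. Concentration-response curves derived from the normalized delta values.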

[7] = molecular target: Flap endonuclease 1 (Homo sapiens) (UniProt P39748); assay: qHTS Validation Assay for the Inhibitors of Human Flap endonuclease 1 (FEN1) (AID 488816); also: % is scaled to controls: 0 for no effect and ±100 for the full control effect
In short: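 FEN1, dispensed as a 10 nM reagent, was preincubated with pin-transferred compounds for 15 min at room temperature before substrate was added (50 nM final). Plates were read at 0 and 15 min, and a four-parameter Hill equation was fitted to the concentration-response data.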

[8] = molecular target: M-phase phosphoprotein 8 (Homo sapiens) (UniProt Q99549); assay: qHTS Validation Assay for Inhibitors for MPP8 Chromodomain Interactions with Methylated Histone Tails (AID 488949);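 also: AlphaScreen signal from MPP8 chromodomain bound to biotinylated H3K9me3 peptide; top concentration of the series differs between compounds; % is scaled to controls: 0 for no effect and ±100 for the full control effect; nearly all actives have a fitted effect of over 55% in size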
In short: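 MPP8 (50 nM) was preincubated with biotinylated H3(1-18)K9me3 peptide (50 nM) in PBS pH 7.4, 0.01% Tween-20 for 30 min at room temperature, then with compounds for 30 min; binding was detected by AlphaScreen.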

[9] = molecular target: Chromobox protein homolog 1 (Homo sapiens) (UniProt P83916); assay: qHTS Validation Assay for Inhibitors of HP1-beta Chromodomain Interactions with Methylated Histone Tails (AID 488953);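 also: loss of AlphaScreen luminescence from HP1-beta binding biotinylated H3K9me3 peptide; series mostly up to about 110 µM; % is scaled to controls: 0 for no effect and ±100 for the full control effect; nearly all actives have a fitted effect of over 50% in size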
In short: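 HP1-beta (50 nM) was preincubated 30 min at room temperature with biotinylated H3(1-18)K9me3 peptide (50 nM) in PBS pH 7.4, 0.01% Tween-20, then with compounds 30 min. AlphaScreen signal was read after streptavidin donor/nickel chelate acceptor beads (10 ug/mL final).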

[10] = molecular target: Methanococcus maripaludis chaperonin (MmCpn) (UniProt Q6LX38); assay: High-Throughput Screening for Modulators of Cytosolic Chaperonin Activity: MmCpn Primary Screen (AID 488978);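 also: 50 nM MmCpn enzyme hydrolysing 30 µM ATP at 37 °C; 0% is about no effect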
In short: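 MmCpn (50 nM final) was preincubated with compound 5 min at RT, then 30 uM ATP (final) was added and the reaction ran 10 min at 37C. ADP produced was detected by Transcreener HTRF (ex 320 nm; em 590/665 nm).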

[11] = molecular target: Transient receptor potential cation channel subfamily V member 1 (Homo sapiens) (UniProt Q8NER1); assay: HTS Assay for Compounds that Act as Enhancers of the Vanilloid Receptor 1 (AID 488979); also: 0% is about no effect
In short: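 TRPV1-expressing cells loaded with Fluo-8 calcium dye; compounds added and calcium influx read kinetically for 3 min (agonist phase), then capsaicin at EC20 added and read 2 min more for enhancement. Fluorescence ex 480/em 520 nm.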

[12] = molecular target: Thyrotropin receptor (Homo sapiens) (UniProt P16473); assay: qHTS Assay for Antagonists of the Thyroid Stimulating Hormone Receptor (AID 488980); also: series mostly up to about 58 µM; 0% is about no effect
In short: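 HEK293 cells transfected with human TSHR, suspended in HEPES-buffered HBSS with 70 uM RO 20-1724, were treated with compounds plus TSH at EC80 (4 nM final). cAMP was measured by competitive HTRF (cryptate anti-cAMP antibody, cAMP-d2 acceptor).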

[13] = molecular target: D(1A) dopamine receptor (Homo sapiens) (UniProt P21728); assay: HTS Assay for Allosteric Agonists of the Human D1 Dopamine Receptor: Primary Screen for Agonists (AID 488981); also: 0% is about no effect
In short: (§1)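 Tetracycline-induced HEK293 T-REx cells force-coupled to calcium signalling were incubated overnight at 30 C and dye-loaded at room temperature. Calcium flux over 180 s after compound addition flagged agonists; a further 180 s read after EC20 dopamine flagged potentiators.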

[14] = molecular target: D(1A) dopamine receptor (Homo sapiens) (UniProt P21728); assay: HTS Assay for Allosteric Agonists of the Human D1 Dopamine Receptor: Primary Screen for Potentiators (AID 488982); also: 0% is about no effect
In short: as §1

[15] = molecular target: D(1A) dopamine receptor (Homo sapiens) (UniProt P21728); assay: HTS Assay for Allosteric Agonists of the Human D1 Dopamine Receptor: Primary Screen for Antagonists (AID 488983);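 also: calcium flux response to an EC80 dopamine challenge measured with no-wash dye; % is scaled to controls: 0 for no effect and ±100 for the full control effect; nearly all actives have a fitted effect of over 65% in size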
In short: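 Tetracycline-induced HEK293 T-REx cells expressing force-coupled D1 were plated overnight at 30 C, dye-loaded for calcium, and read kinetically. Compounds were pinned in, then an EC80 dopamine challenge followed after 180 s to reveal antagonism.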

[16] = Validation screen for small molecules that induce genotoxicity in human embryonic kidney (HEK293T) cells expressing luciferase-tagged ELG1 (AID 493106); also: 0% is about no effect
In short: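 HEK293T cells expressing luciferase-tagged ELG1 were exposed to compound or DMSO vehicle for 16 hr at 37 °C, 5% CO2. Genotoxic stress raises ELG1 levels, so increased luciferase signal after ONE-Glo addition and 30 min at room temperature marks hits.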

[17] = molecular target: ATPase family AAA domain-containing protein 5 (Homo sapiens) (UniProt Q96QE3); assay: Validation screen for small molecules that inhibit ELG1-dependent DNA repair in human embryonic kidney (HEK293T) cells expressing luciferase-tagged ELG1 (AID 493107);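 also: cells co-treated with the DNA-damaging agent 5-fluorouridine alongside compound; series mostly up to about 46 µM; % is scaled to controls: 0 for no effect and ±100 for the full control effect; inhibitors lower the ELG1-luciferase luminescence signal; nearly all actives have a fitted effect of over 70% in size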
In short: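 HEK293T cells expressing luciferase-tagged ELG1 were co-treated with 5-fluorouridine and compound or DMSO for 16 hr at 37 °C, 5% CO2. Luciferase activity was then read with ONE-Glo after 30 min at room temperature; suppressed signal indicates blocked ELG1 function.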

[18] = molecular target: Thyrotropin-releasing hormone receptor (Homo sapiens) (UniProt P34981); assay: qHTS for Small Molecule Agonists and Allosteric Enhancers of Human TRH Receptor: Validation Screen for Agonists (AID 493127;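 active = calcium activation more than 3 SD above the typical response in the agonist read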;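 also: intracellular calcium rise by fluo-8 fluorescence before TRH EC20 addition; 0% is about no effect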); conditions: TRH receptor agonist cell assay; at 2 µM; stronger effect = higher value
In short: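 TRHR-expressing cells were plated overnight in serum-containing medium, then loaded with fluo-8 calcium dye at room temperature for 30 min–1.5 h. After a 10 s baseline, compound was pin-transferred and calcium fluorescence (ex 480/em 530) read kinetically for agonist response.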

Chain of Thyrotropin-releasing hormone receptor (Homo sapiens) (P34981 whole entry, looked up): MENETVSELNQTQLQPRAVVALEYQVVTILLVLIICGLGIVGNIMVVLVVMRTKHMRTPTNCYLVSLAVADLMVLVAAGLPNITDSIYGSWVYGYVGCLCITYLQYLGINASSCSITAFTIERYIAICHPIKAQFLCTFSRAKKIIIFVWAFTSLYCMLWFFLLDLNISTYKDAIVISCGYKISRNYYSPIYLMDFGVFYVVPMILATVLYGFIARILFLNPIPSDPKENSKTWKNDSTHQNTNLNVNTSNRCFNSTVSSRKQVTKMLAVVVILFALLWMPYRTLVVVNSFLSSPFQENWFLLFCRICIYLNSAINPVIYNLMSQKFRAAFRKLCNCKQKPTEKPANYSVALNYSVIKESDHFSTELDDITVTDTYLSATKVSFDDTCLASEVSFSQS
Chain of ATPase family AAA domain-containing protein 5 (Homo sapiens) (Q96QE3 whole entry, looked up, the tested form may be a part): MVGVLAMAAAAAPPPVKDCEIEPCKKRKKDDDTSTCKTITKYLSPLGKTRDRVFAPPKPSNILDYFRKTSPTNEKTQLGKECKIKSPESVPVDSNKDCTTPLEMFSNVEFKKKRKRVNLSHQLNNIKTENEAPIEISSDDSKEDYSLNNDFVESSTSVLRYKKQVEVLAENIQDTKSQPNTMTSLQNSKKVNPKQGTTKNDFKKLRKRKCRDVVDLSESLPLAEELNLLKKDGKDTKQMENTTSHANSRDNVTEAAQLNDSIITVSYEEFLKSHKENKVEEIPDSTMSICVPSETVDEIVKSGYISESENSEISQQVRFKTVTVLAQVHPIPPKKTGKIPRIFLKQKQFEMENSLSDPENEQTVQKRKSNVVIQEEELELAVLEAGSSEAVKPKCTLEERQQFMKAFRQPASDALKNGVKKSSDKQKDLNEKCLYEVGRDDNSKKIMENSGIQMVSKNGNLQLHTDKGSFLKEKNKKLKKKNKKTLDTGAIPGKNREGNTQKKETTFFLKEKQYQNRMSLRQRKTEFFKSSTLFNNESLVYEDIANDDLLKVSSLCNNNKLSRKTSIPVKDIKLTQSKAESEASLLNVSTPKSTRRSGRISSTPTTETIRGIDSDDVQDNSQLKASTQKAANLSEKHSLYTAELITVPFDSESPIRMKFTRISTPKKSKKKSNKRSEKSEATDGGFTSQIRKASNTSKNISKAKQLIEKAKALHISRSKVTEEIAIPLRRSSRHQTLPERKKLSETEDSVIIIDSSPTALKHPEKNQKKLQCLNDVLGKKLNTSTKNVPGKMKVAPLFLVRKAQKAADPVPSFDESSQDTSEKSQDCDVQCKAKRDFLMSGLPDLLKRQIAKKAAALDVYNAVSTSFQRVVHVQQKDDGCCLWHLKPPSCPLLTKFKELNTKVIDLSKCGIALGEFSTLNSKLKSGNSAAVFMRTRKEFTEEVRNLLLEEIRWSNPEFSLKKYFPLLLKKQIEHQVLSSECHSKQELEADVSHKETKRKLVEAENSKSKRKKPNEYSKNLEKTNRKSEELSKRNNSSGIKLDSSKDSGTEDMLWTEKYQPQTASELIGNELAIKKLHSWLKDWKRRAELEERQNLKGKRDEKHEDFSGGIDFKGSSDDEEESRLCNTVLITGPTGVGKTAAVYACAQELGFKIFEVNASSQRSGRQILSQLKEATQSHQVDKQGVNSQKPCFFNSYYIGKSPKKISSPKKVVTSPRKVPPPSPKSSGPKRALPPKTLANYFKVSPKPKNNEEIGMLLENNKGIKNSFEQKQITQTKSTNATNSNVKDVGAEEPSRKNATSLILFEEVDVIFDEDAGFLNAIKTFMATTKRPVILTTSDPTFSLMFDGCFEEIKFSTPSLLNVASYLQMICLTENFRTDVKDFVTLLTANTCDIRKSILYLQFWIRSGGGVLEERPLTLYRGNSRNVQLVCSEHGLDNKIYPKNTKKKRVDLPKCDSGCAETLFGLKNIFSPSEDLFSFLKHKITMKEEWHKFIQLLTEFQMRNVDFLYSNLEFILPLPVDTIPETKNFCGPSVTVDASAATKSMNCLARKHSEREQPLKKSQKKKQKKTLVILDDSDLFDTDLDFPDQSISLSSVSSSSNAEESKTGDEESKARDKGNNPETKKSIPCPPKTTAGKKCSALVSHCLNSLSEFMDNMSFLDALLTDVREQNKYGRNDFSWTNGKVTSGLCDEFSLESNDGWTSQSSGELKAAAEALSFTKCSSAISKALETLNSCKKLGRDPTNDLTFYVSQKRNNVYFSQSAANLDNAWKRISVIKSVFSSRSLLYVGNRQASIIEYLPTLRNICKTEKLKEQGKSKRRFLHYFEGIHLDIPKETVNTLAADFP
Chain of Transient receptor potential cation channel subfamily V member 1 (Homo sapiens) (Q8NER1 whole entry, looked up): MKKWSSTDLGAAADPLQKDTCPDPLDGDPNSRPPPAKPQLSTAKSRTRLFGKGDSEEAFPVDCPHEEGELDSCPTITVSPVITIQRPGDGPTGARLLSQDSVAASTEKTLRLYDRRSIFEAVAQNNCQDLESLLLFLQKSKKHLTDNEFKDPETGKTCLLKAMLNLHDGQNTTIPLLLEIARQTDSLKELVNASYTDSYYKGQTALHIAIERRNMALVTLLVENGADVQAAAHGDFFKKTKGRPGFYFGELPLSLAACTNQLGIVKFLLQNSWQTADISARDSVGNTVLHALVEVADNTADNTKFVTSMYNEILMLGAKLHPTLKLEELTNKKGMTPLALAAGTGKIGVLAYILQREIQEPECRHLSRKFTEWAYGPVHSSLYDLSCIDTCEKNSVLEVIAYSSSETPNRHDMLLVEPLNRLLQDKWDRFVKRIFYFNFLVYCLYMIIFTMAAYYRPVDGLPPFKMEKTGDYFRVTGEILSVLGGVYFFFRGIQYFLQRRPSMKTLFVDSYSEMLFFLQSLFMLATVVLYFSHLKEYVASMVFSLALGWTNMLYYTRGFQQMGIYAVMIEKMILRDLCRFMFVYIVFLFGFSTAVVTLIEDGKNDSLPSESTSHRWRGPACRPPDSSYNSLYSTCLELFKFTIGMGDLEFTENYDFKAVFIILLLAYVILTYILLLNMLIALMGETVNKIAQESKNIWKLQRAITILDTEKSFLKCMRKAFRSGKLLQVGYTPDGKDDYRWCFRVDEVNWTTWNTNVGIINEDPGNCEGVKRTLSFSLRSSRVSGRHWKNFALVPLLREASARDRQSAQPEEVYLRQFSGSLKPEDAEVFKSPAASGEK
Chain of Beta-2 adrenergic receptor (Homo sapiens) (P07550 whole entry, looked up): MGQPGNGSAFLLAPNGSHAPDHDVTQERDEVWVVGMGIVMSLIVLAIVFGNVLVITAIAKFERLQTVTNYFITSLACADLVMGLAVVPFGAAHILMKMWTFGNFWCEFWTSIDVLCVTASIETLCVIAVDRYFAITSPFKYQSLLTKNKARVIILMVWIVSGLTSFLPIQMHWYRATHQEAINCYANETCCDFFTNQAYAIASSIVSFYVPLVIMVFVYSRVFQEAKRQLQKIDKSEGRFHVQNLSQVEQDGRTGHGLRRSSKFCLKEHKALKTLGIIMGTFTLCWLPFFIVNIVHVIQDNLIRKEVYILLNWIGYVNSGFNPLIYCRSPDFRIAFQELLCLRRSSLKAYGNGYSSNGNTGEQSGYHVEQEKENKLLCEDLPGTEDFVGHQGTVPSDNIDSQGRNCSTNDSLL
Chain of Methanococcus maripaludis chaperonin (MmCpn) (Q6LX38 1-543): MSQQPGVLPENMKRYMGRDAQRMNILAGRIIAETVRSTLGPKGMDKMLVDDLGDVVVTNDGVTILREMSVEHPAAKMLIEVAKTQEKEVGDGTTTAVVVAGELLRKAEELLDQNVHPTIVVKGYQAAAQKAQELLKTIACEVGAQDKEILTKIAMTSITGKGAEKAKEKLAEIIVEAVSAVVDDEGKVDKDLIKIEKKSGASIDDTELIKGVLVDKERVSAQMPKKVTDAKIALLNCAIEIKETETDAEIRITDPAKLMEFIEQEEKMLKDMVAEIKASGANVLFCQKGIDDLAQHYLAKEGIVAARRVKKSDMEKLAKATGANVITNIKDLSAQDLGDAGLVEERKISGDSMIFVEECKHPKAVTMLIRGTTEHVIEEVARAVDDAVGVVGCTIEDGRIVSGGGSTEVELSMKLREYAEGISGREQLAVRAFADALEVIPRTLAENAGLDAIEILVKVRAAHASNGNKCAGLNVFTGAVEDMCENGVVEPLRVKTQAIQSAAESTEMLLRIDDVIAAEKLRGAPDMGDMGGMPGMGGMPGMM
Chain of Thyrotropin receptor (Homo sapiens) (P16473 whole entry, looked up): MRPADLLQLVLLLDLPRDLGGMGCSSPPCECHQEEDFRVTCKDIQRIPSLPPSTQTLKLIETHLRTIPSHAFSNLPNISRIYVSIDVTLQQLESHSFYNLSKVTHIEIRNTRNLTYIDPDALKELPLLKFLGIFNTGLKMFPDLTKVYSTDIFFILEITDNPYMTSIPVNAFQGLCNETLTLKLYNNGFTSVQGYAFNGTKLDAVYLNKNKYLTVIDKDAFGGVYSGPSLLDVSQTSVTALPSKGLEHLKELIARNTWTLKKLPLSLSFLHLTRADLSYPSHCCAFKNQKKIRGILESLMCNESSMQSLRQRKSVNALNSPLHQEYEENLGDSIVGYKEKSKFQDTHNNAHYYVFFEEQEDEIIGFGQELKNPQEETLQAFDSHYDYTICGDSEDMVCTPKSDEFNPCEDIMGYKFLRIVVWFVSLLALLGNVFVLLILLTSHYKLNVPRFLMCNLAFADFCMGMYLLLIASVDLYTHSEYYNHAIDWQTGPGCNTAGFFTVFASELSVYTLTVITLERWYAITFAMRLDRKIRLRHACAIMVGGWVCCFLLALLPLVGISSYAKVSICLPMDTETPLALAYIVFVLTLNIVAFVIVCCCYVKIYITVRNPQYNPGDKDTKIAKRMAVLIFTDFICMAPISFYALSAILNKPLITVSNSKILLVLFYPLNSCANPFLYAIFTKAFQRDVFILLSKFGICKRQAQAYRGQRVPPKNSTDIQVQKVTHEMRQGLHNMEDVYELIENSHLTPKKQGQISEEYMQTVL
Chain of Chromobox protein homolog 1 (Homo sapiens) (P83916 whole entry, looked up): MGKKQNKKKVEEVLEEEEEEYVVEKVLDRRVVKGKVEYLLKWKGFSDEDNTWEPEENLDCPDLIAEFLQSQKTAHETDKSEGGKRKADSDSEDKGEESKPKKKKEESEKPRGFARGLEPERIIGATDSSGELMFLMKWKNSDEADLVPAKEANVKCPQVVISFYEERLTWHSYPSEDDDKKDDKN

N=C(N)c1ccccc1
inactive: outcome [1] | Potency [2] | Potency [3] | Potency [4] | outcome [5] | Potency [6] | Potency [7] | Potency [8] | Potency [9] | outcome [10] | outcome [11] | outcome [12] | Potency [13] | Potency [14] | Potency [15] | Potency [16] | Potency [17] | activation [18] 1.19%

N[C@H](C(=O)O)[C@H](O)C(=O)O
inactive: outcome [1] | Potency [2] | Potency [3] | Potency [4] | outcome [5] | Potency [6] | Potency [7] | Potency [8] | outcome [10] | outcome [11] | outcome [12] | Potency [13] | Potency [14] | Potency [15] | Potency [16] | activation [18] 0.0625%

CC(N)=NCCCC[C@@H](N)C(=O)O
inactive: outcome [1] | Potency [2] | Potency [3] | Potency [4] | outcome [5] | Potency [6] | Potency [7] | Potency [8] | Potency [9] | outcome [10] | outcome [11] | outcome [12] | Potency [13] | Potency [14] | Potency [15] | Potency [16] | Potency [17]

CC(C)C[C@H](NC(=O)[C@H](O)[C@H](N)Cc1ccccc1)C(=O)O
inactive: outcome [1] | Potency [2] | Potency [3] | Potency [4] | outcome [5] | Potency [6] | Potency [7] | Potency [8] | Potency [9] | outcome [10] | outcome [11] | outcome [12] | Potency [13] | Potency [14] | Potency [15] | Potency [16] | Potency [17] | activation [18] -0.0625%

CC(/C=C/c1cccc(Oc2ccc(F)cc2)c1)N(O)C(N)=O (stereo not given)
inactive: outcome [1] | Potency [2] | Potency [3] | Potency [4] | outcome [5] | Potency [6] | Potency [7] | Potency [8] | Potency [9] | outcome [10] | outcome [11] | outcome [12] | Potency [13] | Potency [14] | Potency [15] | activation [18] 1%

O=c1onc2n1-c1cc(Br)ccc1OC2
inactive: outcome [1] | Potency [2] | Potency [3] | Potency [4] | outcome [5] | Potency [6] | Potency [7] | Potency [8] | outcome [10] | outcome [11] | outcome [12] | Potency [13] | Potency [14] | Potency [15] | Potency [16] | Potency [17]

NC/C=C\C(=O)O
inactive: outcome [1] | Potency [2] | Potency [3] | Potency [4] | outcome [5] | Potency [6] | Potency [7] | Potency [8] | outcome [10] | outcome [11] | outcome [12] | Potency [14] | Potency [15] | Potency [16] | Potency [17] | activation [18] 0.75%

NCCCCN=C(N)N
inactive: outcome [1] | Potency [2] | Potency [3] | Potency [4] | outcome [5] | Potency [6] | Potency [7] | Potency [8] | Potency [9] | outcome [10] | outcome [11] | outcome [12] | Potency [13] | Potency [14] | Potency [15] | Potency [16] | Potency [17] | activation [18] 0.812%

NC1C=CC=C(C(=O)O)C1 (stereo not given)
inactive: outcome [1] | Potency [2] | Potency [3] | Potency [4] | outcome [5] | Potency [6] | Potency [7] | Potency [8] | outcome [10] | outcome [11] | outcome [12] | Potency [13] | Potency [14] | Potency [15] | Potency [17] | activation [18] -0.125%

CC(N)=O
inactive: outcome [1] | Potency [2] | Potency [3] | Potency [4] | outcome [5] | Potency [6] | Potency [8] | Potency [9] | outcome [10] | outcome [11] | outcome [12] | Potency [13] | Potency [14] | Potency [15] | Potency [16] | Potency [17] | activation [18] 0.25%

COC(=O)[C@H](NC(=O)c1cc(-c2ccccc2)nc2ccccc12)c1ccccc1
inactive: outcome [1] | Potency [2] | Potency [3] | Potency [4] | outcome [5] | Potency [6] | Potency [7] | Potency [8] | Potency [9] | outcome [10] | outcome [11] | outcome [12] | Potency [14] | Potency [15] | Potency [16] | activation [18] -5.81%

O=C(O)c1cccnc1C(=O)O
inactive: outcome [1] | Potency [2] | Potency [3] | Potency [4] | outcome [5] | Potency [6] | Potency [7] | Potency [8] | outcome [10] | outcome [11] | outcome [12] | Potency [13] | Potency [14] | Potency [15] | Potency [16]

COC(=O)C(C)(N)Cc1ccc(O)cc1 (stereo not given)
inactive: outcome [1] | Potency [2] | Potency [3] | Potency [4] | outcome [5] | Potency [6] | Potency [7] | Potency [8] | outcome [10] | outcome [11] | outcome [12] | Potency [13] | Potency [14] | Potency [15] | Potency [16] | Potency [17] | activation [18] 0.125%

CCCn1c(=O)c2[nH]c(-c3ccc(S(=O)(=O)O)cc3)nc2n(CCC)c1=O
inactive: outcome [1] | Potency [2] | Potency [3] | Potency [4] | outcome [5] | Potency [6] | Potency [7] | Potency [8] | Potency [9] | outcome [10] | outcome [11] | outcome [12] | Potency [13] | Potency [14] | Potency [15] | Potency [16] | Potency [17] | activation [18] 0.688%

Cc1cccc(C)c1OCC(N)C(C)C (stereo not given)
inactive: outcome [1] | Potency [2] | Potency [3] | Potency [4] | outcome [5] | Potency [6] | Potency [7] | Potency [8] | outcome [10] | outcome [11] | outcome [12] | Potency [14] | Potency [15] | Potency [16] | Potency [17] | activation [18] 1.56%
